Source: PubChem BioAssay (National Center for Advancing Translational Sciences (NCATS))
KB-V1 MDR tox: qHTS assay for MDR1-selective chemotherapeutics: Primary screen using the drug-selected MDR subline cells KB-V1. KB-V1 MDR cells viability, CellTiter-Glo, 72 h. Potency, µM (doses to about 46.1 µM), usual class: cytotoxic. actives 3.4% (n = 400,000). AID 1347076, 2019; further: on the % scale 0 is the no-effect control and ±100 the full control effect; nearly all actives have a fitted effect of over 60% in size
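Cells of the MDR subline KB-V1 are plated, dosed with compound at multiple concentrations, and incubated 72 h at 37 degrees C; CellTiter-Glo is then added and luminescence read after 10 min.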
ELG1 DNA repair: qHTS screen for small molecules that inhibit ELG1-dependent DNA repair in human embryonic kidney (HEK293T) cells expressing luciferase-tagged ELG1; HEK293T ELG1-luciferase reporter, luminescence, 16 h; DNA damage induced by 5-fluorouridine; Potency, µM (series often up to 46.1 µM), for the others: top-dose activity change, negative = inhibition, most hits filed as inhibitors; actives 2.3% (n = 330,000); AID 504467, 2011; further: on the % scale 0 is the no-effect control and ±100 the full control effect; nearly all actives have a fitted effect of over 55% in size
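5-Fluorouridine DNA damage + compound/DMSO, 2,000 cells/well, 16 h, 37 °C/5% CO2. ONE-Glo, 30 min RT, luminescence. Readout = decrease in reporter signal.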
SW480 rereplic: A quantitative high throughput screen for small molecules that induce DNA re-replication in SW480 colon adenocarcinoma cells; SW480 DNA re-replication, Hoechst DNA content imaging, 48 h; Potency, µM (titrated, usually from 46.1 µM), for inactives: top-dose re-replication activation, actives largely listed as activators; actives 1.8% (n = 340,000); further: % of control where 0% means no effect; nearly all actives have a fitted effect of over 55% in size
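Readout is total intensity of Hoechst-stained nuclei, excited at 405 nm and collected at 500-530 nm. Compound treatment lasted 48 hr at 37 C in 5% CO2 before staining.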
MCF10A rereplic: A quantitative high throughput screen for small molecules that induce DNA re-replication in MCF 10a normal breast cells. Potency, µM (series often up to 46.1 µM), for inactives: at the highest dose activity, positive = re-replication, most hits filed as activators. actives 2.9% (n = 350,000). MCF 10A DNA re-replication, Hoechst nuclear intensity, 48 h; further: % of control where 0% means no effect; nearly all actives have a fitted effect of over 50% in size
KB-3-1 tox: qHTS assay for MDR1-selective chemotherapeutics: Primary screen using the parental adenocarcinoma cell KB-3-1 | KB-3-1 viability, CellTiter-Glo ATP luminescence, 72 h | Potency, µM (titrated, usually from 46.1 µM), most hits filed as cytotoxic | actives 1.4% (n = 400,000); further: on the % scale 0 is the no-effect control and ±100 the full control effect; nearly all actives have a fitted effect of over 60% in size
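Cytotoxicity in the drug-sensitive parental line KB-3-1 was scored as loss of CellTiter-Glo luminescence following 72 h incubation with compound. Values come from curve fitting of normalized concentration-response data.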
* = called active by the depositor; i = inactive; u = inconclusive; x = not tested or not shown; [ ] = another dose, or the depositor's remark. Sampled rows, rich in hits. Any-hit rate of the full collection: about 8.1%. The call rests on the fitted dose curve; in most records, active means well fitted curve in the direction sought with a large enough effect; inconclusive means small, poorly fitted or top-dose-only effect, or another doubt; inactive means no such curve, though single readings can be large; an effect the other way counts as inactive or inconclusive. Potency means the concentration at half of the fitted maximal effect.

SMILES | KB-V1 MDR tox | ELG1 DNA repair | SW480 rereplic | MCF10A rereplic | KB-3-1 tox
COc1ccc(S(=O)(=O)N2CCOC23CCN(S(C)(=O)=O)CC3)cc1 | i | -0.6% | 5.17µM* | 14.0% | i
CCNC(=S)NNC(=O)c1cccs1 | i | 1.7% | -4.9% | -5.3% | i
CCOC(=O)c1c(NC(NC(=O)C(C)C)C(Cl)(Cl)Cl)sc2c1CCC2 (centres undefined) | 23.1µM* | -12.5% | u | 23.1µM* | u
CN(C)c1ccc(/C=C/c2cc3ccccc3c[n+]2C)cc1 | i | x | x | x | 0.82µM*
Clc1cccc(-c2ccc(C=Nc3ccc(N4CCOCC4)cc3)o2)c1Cl | i | 12.5% | u | 20.6µM* | i
O=C(c1ccc(Cn2c(=O)[nH]c3ccccc3c2=O)cc1)N1CCN(c2ccccc2)CC1 | 20.6µM* | u | 3.5% | -2.8% | u
O=C(Nc1ccc(Cl)cc1)c1cc(S(=O)(=O)Nc2ccccn2)ccc1Cl | i | -11.6% | -21.6% | 8.7% | u
COc1cccc(/C=C2\CCc3ccccc3C2=O)c1 | i | u | -0.2% | -2.5% | i
CCn1c(SCC(=O)c2ccccc2)nnc1-c1cccnc1 | i | u | -13.7% | 5.7% | i
COc1ccc(N2CCN(C(=O)COC(=O)CNC(=O)c3cccc(OC(F)F)c3)CC2)cc1 | u | 9.4% | 65.7% | -4.3% | i
C=CCOc1ccc(/C=N/NC(=O)c2cc3c(OC)cc(OC)cc3[nH]2)cc1 | i | u | -5.0% | 11.5% | i
C=CCn1c(N)c(C(=O)Nc2ccccc2)c2nc3ccccc3nc21 | i | u | 22.5%[9.22 µM] | 5.62µM* | u
Cc1cc(/C=N/n2cnnc2)c(C)n1-c1ccccc1 | 5.8µM* | 27.6% | -2.8% | 7.9% | 3.26µM*
C(=C\c1ccco1)/c1ccc2ccccc2n1 | i | u | -23.6% | 18.4µM* | i
CCc1nc2ccc(C(=O)NC3CCN(Cc4ccccc4)CC3)cn2c1N(C)Cc1cc2ccccc2s1 | 10.3µM* | x | x | x | u
CCCN(CCC)CCNC(=O)C1CCN(Cc2nc(-c3ccc(Cl)cc3)oc2C)CC1 | u | 24.3% | 8.2% | -3.0% | 23.1µM*
Cc1cnc(C(=O)Nc2cc(F)ccc2C)cn1 | i | 4.3% | -1.7% | 8.4% | i
CCNC(=O)C1CCCN1S(=O)(=O)c1ccc2ccccc2c1 (centres undefined) | i | 5.3% | -9.3% | -28.3% | u
O=C(NC1CCN(Cc2ccc(Cl)cc2Cl)CC1)c1ccccc1 | i | 13µM* | 0.4% | 9.5% | i
[O-][n+]1c(/C=C/c2ccccc2)ccc2ccccc21 | i | u | 18.4µM* | 20.6µM* | u
Cc1ccc(S(=O)(=O)N2CCCOC2CNC(=O)C(=O)NCc2ccccc2C)cc1 (centres undefined) | u | -4.0% | -3.7% | 1.7% | i
CCC(=O)Nc1cccc(C2=NOC3(C2)C[C@@H](C(N)=O)N(C(=O)c2ccc(OC)cc2)C3)c1 (some centres undefined) | i | 1.8% | -81.3%[9.22 µM] | 16.5% | u
C=C1C(=O)[C@]23C[C@H]1CCC2[C@@]1(C)C(C[C@@H]3O)[C@](C)(C(=O)OC)CC[C@@H]1OC(C)=O (some centres undefined) | 16.4µM* | x | x | x | u
COc1ccc(N2CCN(CC(=O)N3CCC(C)CC3)CC2)cc1 | 18.4µM* | -6.7% | -1.6% | 4.9% | i
CCOc1ccc(NC(=O)CSc2nc(=O)n(Cc3ccccn3)c3c2CCC3)cc1 | i | u | 3.1% | 14.3% | i
C=CCN1CCc2nc(N)sc2CC1 | i | 19.7% | -9.8% | -7.1% | i
COc1cccc(CN(C)Cc2cc(=O)oc3c(C)c(C)ccc23)c1 | i | u | -9.9% | 13.3% | 16.4µM*
O=C(O)CCCCCN1C(=O)c2ccc(C(=O)O)cc2C1=O | i | 4.7% | -25.0% | 14.6µM* | i
